According to PubChem BioAssay (EPA / NIEHS):
Several values for one entry are separate records, joined by “and”; a condition that tells them apart may be missing. Equal values may be shown once. Results filed as inconclusive are left out. Activity calls are given as the source filed them. The calls were made as follows: active = hit-call score of the fitted dose curve at least 0.9, where 1 is the maximum; inconclusive = response in the unintended direction; inactive = score below 0.9.

Assay: ACEA_ER_AUC_viability: ACEA Biosciences xCELLigence Real-Time Cell Analysis on Estrogen Receptor Agonism for Viability (AID 2283782);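 also: hit means loss of impedance signal meaning reduced cell growth or viability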
Outline: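 Viability endpoint: reduced impedance area under the curve relative to DMSO, recorded by real-time electrode sensing over ~80 h of continuous exposure. Duplicate plates of T47D in hormone-depleted medium; eight concentrations, 1:4 dilutions, 100 uM maximum.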

Compound | outcome | AC50
CCOc1ccc(N)cc1 | inactive | 
C=C(C)C(=O)OCCCCOC(=O)C(=C)C |  | 30.7 µM (active)
O=[N+]([O-])c1ccc(Nc2ccccc2)cc1 | inactive | 
CCOP(=S)(OCC)SCS(=O)(=O)C(C)(C)C | inactive | 
O=c1oc2ccccc2c(O)c1C(CC(O)c1ccc(-c2ccc(Br)cc2)cc1)c1ccccc1 (stereo not given) |  | 22.7 µM (active)
O=C(CCl)NCO | inactive | 
Nc1nc(N)nc(Cl)n1 | inactive | 
O=[N+]([O-])c1cccc2ccccc12 | inactive | 
O=NN1CCCCCCC1 | inactive | 
O=C1C=CC(=O)c2ccccc21 |  | 22.5 µM (active)
Cc1ccc(CCl)cc1 |  | 40.7 µM (active)
c1cc[c]([Sb]([c]2ccccc2)[c]2ccccc2)cc1 |  | 50 µM (active)
CCOP(=S)(OCC)OP(=S)(OCC)OCC | inactive | 
Nc1cccnc1 | inactive | 
CC(C)(COCC1CO1)COCC1CO1 (stereo not given) |  | 29.9 µM (active)
CCN(CC)C(=O)C(Cl)=C(C)OP(=O)(OC)OC |  | 25.8 µM (active)
CN(C1CCCCC1)C1CCCCC1 |  | 68.6 µM (active)
COCC(=O)N(c1c(C)cccc1C)[C@H](C)C(=O)OC |  | 50 µM (active)
Brc1ccc(Br)cc1 | inactive | 
CCCCS(=O)(=O)Cl |  | 53.1 µM (active)
CCCCC(CC)COC(=O)Cl (stereo not given) | inactive | 
c1ccc2c(c1)Oc1ccccc1O2 | inactive | 
N#Cc1ccccc1Cl | inactive | 
CCOC(=O)Cc1ccccc1 |  | 50 µM (active)
CCOC(=O)c1ccccc1S(=O)(=O)NC(=O)Nc1nc(Cl)cc(OC)n1 | inactive | 
CCC(C)(C#N)N=NC(C)(C#N)CC (stereo not given) | inactive | 
NC(=O)CCl |  | 39.6 µM (active)
Cc1cc(Cl)ccc1N |  | 80.8 µM (active) and 14.3 µM (active)
O=C/C(Cl)=C(/Cl)C(=O)O |  | 73.9 µM (active)
CCN(N=O)C(N)=O | inactive | 
